Screening data deposited in PubChem by The Scripps Research Institute Molecular Screening Center.
LYPLA1 counter: LYPLA1 (human) inhibition in PME1 counter-screen. O75608. recombinant LYPLA1, FP-Rh probe fluorescence polarization. inhibition, % at 5.9 µM. 0.16% of 320,000 active. AID 2174;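 active = inhibition above the mean of all tested compounds plus 3 SD, set per campaign, cut at about 14% in these data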;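 also: inhibitors block serine hydrolase probe labeling of LYPLA1 so polarization falls; 0% = enzyme with DMSO and 100% = wells lacking LYPLA1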
PME-1 inh: blocks human protein phosphatase methylesterase 1. recombinant PME-1, FP-Rh probe fluorescence polarization. inhibition, % at 5.9 µM. 0.53% of 320,000 active;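 active = inhibition above the campaign mean of all compounds plus 3 SD, cut at about 26% in these data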;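 also: competitive labeling of PME-1 active site by serine hydrolase directed probe; 0% = PME-1 with DMSO and 100% = wells lacking PME-1 enzyme; inhibitors block probe labeling so polarization falls and inhibition rises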
LYPLA2 inh: counter-screen for PME1 inhibitors: inhibitors of human LYPLA2; O95372; recombinant LYPLA2, FP-Rh probe fluorescence polarization; inhibition, % at 5.9 µM; 0.38% of 320,000 active; AID 2177;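 active = inhibition above the screen-wide mean plus 3 SD, limit set per campaign, cut at about 26% in these data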;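 also: 0% = LYPLA2 with DMSO and 100% = wells lacking LYPLA2 enzyme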
PREPL inhibitor: inhibits the human prolyl oligopeptidase-like enzyme; Q4J6C6; recombinant PREPL, fluorescence polarization activity-based probe; inhibition, % at 5.96 µM; 0.68% of 320,000 active; in the data active = inhibition above about 43%;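 also: 0% = enzyme with DMSO and 100% = wells lacking enzyme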
Target sequence (Q4J6C6 whole entry, looked up): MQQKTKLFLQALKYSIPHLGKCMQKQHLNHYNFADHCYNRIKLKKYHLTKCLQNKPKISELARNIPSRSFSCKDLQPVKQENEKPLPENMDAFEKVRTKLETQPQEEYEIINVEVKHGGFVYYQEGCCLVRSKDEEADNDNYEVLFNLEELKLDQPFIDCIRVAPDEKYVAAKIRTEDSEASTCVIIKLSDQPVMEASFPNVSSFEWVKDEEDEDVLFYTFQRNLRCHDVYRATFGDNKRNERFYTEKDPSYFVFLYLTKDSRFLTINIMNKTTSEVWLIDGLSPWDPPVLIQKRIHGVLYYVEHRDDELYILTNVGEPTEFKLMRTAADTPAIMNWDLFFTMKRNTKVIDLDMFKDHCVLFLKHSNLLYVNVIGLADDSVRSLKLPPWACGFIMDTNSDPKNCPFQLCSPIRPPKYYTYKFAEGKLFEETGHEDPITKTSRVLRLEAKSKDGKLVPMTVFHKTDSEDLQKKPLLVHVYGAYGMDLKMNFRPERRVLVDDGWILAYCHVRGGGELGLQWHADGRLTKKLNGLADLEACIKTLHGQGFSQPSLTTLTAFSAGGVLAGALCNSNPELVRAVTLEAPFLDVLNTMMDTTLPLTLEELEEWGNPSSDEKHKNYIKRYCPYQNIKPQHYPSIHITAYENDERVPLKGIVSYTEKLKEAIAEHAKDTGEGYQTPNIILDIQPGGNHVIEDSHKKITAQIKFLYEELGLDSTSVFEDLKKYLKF
Fam108B inh: counter-screen for RBBP9 inhibitors: inhibitors of mouse Fam108B; recombinant Fam108B, FP-Rh probe fluorescence polarization; inhibition, % at 9.51 µM; 0.33% of 300,000 active; AID 1947;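 active = inhibition above the screen mean inhibition plus 3 SD, computed separately per campaign, cut at about 18% in these data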;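 also: inhibitors lower polarization as less probe binds the enzyme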
GSTO1 inh: blocks human GSTO1 in RBBP9 counter-screen. P78417. recombinant GSTO1, activity-based probe fluorescence polarization. inhibition, % at 5.96 µM. 1.1% of 300,000 active. AID 1974;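 active = inhibition above the campaign mean inhibition plus 3 SD, cut at about 35% in these data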;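 also: 0% = GSTO1-1 with DMSO and 100% = wells lacking GSTO1-1 enzyme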
LYPLA1 conf: counter-screen for PME1 inhibitors: confirmation of human LYPLA1 inhibitors | recombinant LYPLA1, FP-Rh probe fluorescence polarization | inhibition, % at 5.9 µM | shares compounds with LYPLA1 counter | AID 2233 | 69% of 480 active;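 active = mean inhibition across replicates above the hit cutoff set in the primary screen, cut at about 15% in these data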;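 also: loss of FP-Rh probe labeling of LYPLA1 seen as lower polarization; 0% = LYPLA1 with DMSO and 100% = wells lacking LYPLA1 enzyme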
Numbers without * were called inactive; . = no result shown. Hits are enriched below; roughly 2% of the tested compounds scored in any of these assays.

SMILES | LYPLA1 counter | PME-1 inh | LYPLA2 inh | PREPL inhibitor | Fam108B inh | GSTO1 inh | LYPLA1 conf
O=C(COC(=O)C1CC2C=CC1C2)Nc1cccc(S(=O)(=O)N2CCCCCC2)c1 (centres undefined) | 37* | 6 | 17 | -2 | -2 | -5 | 46*
C[C@@H](NC(=O)[C@@H]1Cc2ccccc2CN1C(=O)OC(C)(C)C)C(=O)NCc1ccco1 | -5 | -1 | -10 | 2 | 8 | 2 | .
Cc1cc(Nc2ccc(O)cc2)ccc1N | 16* | 36* | 21 | 31 | . | . | 0
CCn1c(CSc2nc3ccccc3[nH]2)nc2cc(C(=O)O)ccc21 | 20* | 19 | 24 | 15 | 12 | 12 | 14
C=CCOc1ccc(Br)cc1CNC(C)(C)C | 18* | -4 | -2 | 33 | -4 | 1 | 1
COc1ccc(CNc2nc(-c3cccnc3)nn2S(C)(=O)=O)cc1 | 2 | 1 | -1 | 1 | -2 | -10 | .
Cc1cc(O)ccc1N/C=C1\CCCC1=O | 19* | 24 | 15 | 33 | 8 | 29 | 3
NC1=NC[C@H](Cc2ccccc2)N1CCc1cccc(F)c1 | -2 | 3 | -1 | -8 | -3 | -3 | .
CN(C)Cc1c(O)ccc2c3c(c(=O)oc12)CCCCC3 | -3 | 0 | -2 | 12 | 3 | 3 | .
O=S1(=O)CCN(OCc2ccc(Cl)cc2)CC1 | 2 | 2 | 2 | -6 | 1 | 3 | .
O=C(NCc1ccccc1Cl)C1CCN(C(=O)c2ccco2)CC1 | 1 | -1 | 11 | 9 | 2 | -4 | .
COC(=O)c1ccc(Oc2ccc(S(=O)(=O)N3CCCCC3)cc2N)cc1 | 26* | 3 | 17 | 5 | -1 | -5 | 47*
CCOC(=O)c1nn(-c2ccccc2)c(-c2ccccc2)c1C(=O)c1ccccc1 | 18* | -2 | 8 | 12 | -5 | 17 | 2
CC1CC(C)CN(S(=O)(=O)c2ccc3c(c2)CC(C)N3C(=O)C2CCC2)C1 (centres undefined) | 54* | 3 | 14 | 1 | 0 | -2 | 54*
NC(=O)C1CCN(c2ncnc3c2c(-c2ccccc2)cn3-c2ccccc2)CC1 | 17* | 5 | 18 | 13 | -2 | -1 | 19*
C#CCOCCOCCOCCNc1nc(N2CCN(C(=O)CCCCCCCCCCNC(=O)[C@H](CO)n3cc(CCCSC)nn3)CC2)nc(N2CCN(C(=O)CCCCCCCCCCNC(=O)[C@H](CCCCN)n3cc(C[C@@H](C)CC)nn3)CC2)n1 | -12 | -16 | -18 | 29 | -19 | -11 | .
CC1CC(C)CN(S(=O)(=O)c2ccc3c(c2)CC(C)N3C(=O)C2CC2)C1 (centres undefined) | 29* | 12 | 1 | 11 | -1 | -1 | 31*
O=C1CCC([N+](=O)[O-])C(c2ccc(-c3ccccc3)cc2)N1 (centres undefined) | 22* | 7 | 11 | 4 | 3 | -1 | 24*
CCNC(=S)NNC(=O)Cn1c(=O)c2c(ncn2CCOC)n(Cc2ccccc2)c1=O | 41* | -4 | -10 | -3 | -4 | 1 | 1
Cc1cc(OCC(=O)N2CCC(C(N)=O)CC2)c2c(C)cc(=O)oc2c1 | 6 | -3 | 6 | 17 | 8 | -6 | .
CC(Sc1nnc(COc2ccc(Cl)cc2)n1Cc1ccco1)C(=O)N1CCNC1=O (centres undefined) | 1 | 1 | 6 | -9 | . | . | .
O=C1NC(=O)/C(=C/c2ccc(-c3cc(C(=O)O)ccc3Cl)o2)S1 | 3 | -10 | 0 | 3 | 3 | -72 | .
N#Cc1ccccc1OCC(=O)NCC(c1cccs1)N1CCOCC1 (centres undefined) | 1 | -1 | -1 | 10 | 4 | 7 | .
COc1ccc(CCNC(=O)c2cc3c(=O)n4ccccc4nc3n(CCN3CCOCC3)c2=N)cc1 | 1 | 7 | -3 | 39 | -1 | -2 | .
Cc1nn(-c2ccccc2)c(N2CCCC2)c1/C=N/Nc1ccc(S(N)(=O)=O)cc1[N+](=O)[O-] | 20* | 16 | 10 | 27 | 11 | 0 | 42*
SMILES | LYPLA1 counter | PME-1 inh | LYPLA2 inh | PREPL inhibitor | Fam108B inh | GSTO1 inh | LYPLA1 conf
O=C(CCCCCN1C(=O)c2ccccc2C1=O)Oc1ccc2c3c(c(=O)oc2c1)CCC3 | 32* | 6 | 20 | 15 | 0 | -4 | 51*
Cc1ccc(-n2c(O)c(C=Nc3ccccc3-c3n[nH]c(=S)[nH]c3=O)c3ccccc3c2=O)c(C)c1 | 15* | -9 | -4 | 9 | 8 | 6 | 15*
COc1ccc(Cc2nnc(SCC(=O)N3CCN(c4ccccc4)CC3)o2)cc1 | 24* | 0 | -2 | -3 | 4 | 10 | 30*
CCCCCC(=O)N1CCCCC1 | 3 | 1 | 12 | 23 | -1 | 1 | .
O=C(COC(=O)C1CC2C=CC1C2)Nc1cccc(S(=O)(=O)N2CCCCC2)c1 (centres undefined) | 16* | -3 | 8 | -9 | 3 | -5 | 28*
CCOC(=O)c1c(C)[nH]c(C(=O)N/N=C/c2cc([N+](=O)[O-])ccc2O)c1C | -2 | -1 | 3 | 4 | 2 | 13 | .
CSC(=NC#N)N1CCN(C(c2ccccc2)c2ccccc2)CC1 | 20* | -3 | 21 | 8 | 0 | 2 | 24*
COc1ccc(NC(=O)C2CCC(CNc3c(N4CCCCC4)c(=O)c3=O)CC2)cc1OC (centres undefined) | 17* | -1 | 2 | 1 | -3 | 3 | 21*
Cc1ccc(NS(=O)(=O)c2cccc(C(=O)N3CCCCCCC3)c2)cc1 | 0 | 9 | 2 | 4 | 1 | 4 | .
CN1C(=O)c2cccc3c(Cl)ccc(c23)C1=O | 1 | 2 | 3 | 1 | 1 | 5 | .
O=C(CSc1nnc(COc2ccccc2Cl)o1)Nc1ccccc1 | 2 | -4 | -3 | -12 | . | . | .
CC(/C=N/NC(=O)CSc1ccccn1)=C\c1ccc(C(C)C)cc1 | -3 | -9 | 20 | -5 | -1 | 0 | .
CC(=O)c1ccc(N2CCN(C(=O)c3cccc(Oc4ccccc4)c3)CC2)cc1 | 48* | 4 | 67* | -32 | 0 | 8 | 62*
Cc1ccccc1/C(N)=N/OC(=O)c1cccs1 | 2 | 1 | 1 | 11 | -4 | 6 | .
O=C(NC(C(=O)N/N=C/c1cccc2ccccc12)c1n[nH]c(=O)c2ccccc12)c1ccccc1 (centres undefined) | -25 | -48 | -65 | -41 | -42 | -184 | .
COc1ccccc1-c1csc(-n2ncc(C#N)c2N)n1 | 22* | -10 | 24 | -3 | -11 | -7 | 40*
C=CCNC(=O)CC(=O)N/N=C/c1cccs1 | 2 | -1 | -4 | 1 | 4 | 1 | .
CCOc1cc(/C=N/Nc2nc(N3CCCC3)nc(N3CCCC3)n2)ccc1O | -1 | 0 | 4 | 6 | -2 | 5 | .
CNC(=O)COC(=O)c1ccccc1Nc1ccccc1 | 3 | 3 | -1 | 2 | 1 | 4 | .
CCC(Oc1ccccc1)C(=O)Nc1ccc(S(=O)(=O)Nc2cc(C)on2)cc1 (centres undefined) | -2 | -9 | 6 | -3 | -1 | 0 | .
